# Reference: PubChem BioAssay
# Values joined by “and” are separate entries in the source; they are usually repeats but may differ in a detail not shown here. Identical values can stand only once. Active and inactive are the calls of the source. Cut-off read from the data, not from the text of the source, unless noted: active = inhibition above about 80%; inactive = the rest.
# Experiments:
# [1] = system: Aerobactin synthetase IucA (Klebsiella pneumoniae); assay: inhibition of K. pneumoniae IucA enzyme – biochemical, Tocris library, absorbance (AID 1345561; call rule not given here;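 note: 100% = enzyme without compound and 0% = no enzyme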); details: purified IucA enzyme assay, absorbance (OD) read-out; stronger effect = lower value;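 tested at 8 µM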
# [2] = viability loss with induced miR-34 in A549 – imaging, A549 dox-inducible miR-34, nuclei and caspase counts, primary screen (AID 1347080;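 active = compounds whose cell count with miR-34 switched on is under 0.7 times the count with it off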); details: A549 miR-34 inducible, Hoechst nuclei count, 48 h
# [3] = chitosan synthesis blockers in C. neoformans – flow cytometry, Cibacron Brilliant Red staining (AID 1347148; call rule not given here;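 note: compound exposure lasted three days at 37 degrees C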); details: Cryptococcus neoformans chitosan, stronger effect = lower value; at 10 µM unless noted
# [4] = compounds altering HSF1 focus formation in cells – imaging, Selleck Cancer Library (AID 1347162; in the data active = plate-normalised HSF1 focus index below about 0.46); details: human cells, HSF1 nuclear foci imaging, at 10 µM; SSMD: measured here: HSF1 foci SSMD mean; cell count: measured here: cell number; plate-normalised HSF1 focus index: stronger effect = lower value
# [5] = galactose survival enhancers in mitochondrial complex I cybrids – cell-based, galactose medium, ATP luminescence, primary screen (AID 1645843;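 active = z-score of at least 1.8 in each of two replicates, scored against plate mean and spread of sample wells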;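 note: positive z means more ATP and so rescue of galactose-driven cybrid death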); details: complex I mutant cybrid cells, 72 h, stronger effect = higher value
# [6] = blockers of cellular phospholipid synthesis – cell-based, LOPAC library, screen 4, primary screen (AID 1347384; call rule not given here); details: animal cells, phospholipid biosynthesis inhibition screen; at 10 µM
# [7] = MELAS cybrid and Rieske KO viability enhancers – cell-based, MELAS cybrids, Rieske KO mouse fibroblasts, CellTiter-Glo, primary screen (AID 1508586;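 active = mean z-score across replicates of 1.96 or higher in either the MELAS or the Rieske mutant cell line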;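 note: z relative to plate mean and SD of compound and empty wells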); details: low glucose
# [8] = P. berghei load reduction in hepatocytes – cell-based, HepG2, luciferase luminescence, HepG2 viability, primary screen (AID 624349; in the data active = parasite load remaining mostly below about 12%, no sharp cut-off; inactive = mostly above about 10%;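 note: 100% = mean of DMSO negative control wells on the same plate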); details: P. berghei liver stage in HepG2, luciferase luminescence, concentration not given here; parasite load remaining: stronger effect = lower value; viability: measured here: HepG2 viability without parasites
# [9] = growth inhibition, single agent or in combination, cell-based, chromothripsis tumors, cisplatin or BGB combos (AID 1671449); details: LFS_MB_P medulloblastoma cells;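 note: cells exposed for 96 hours; 0% = vehicle DMSO and 100% = killing by high DMSO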
# [10] = growth inhibition, single agent and combos, cell-based, chromothripsis tumors, cisplatin or BGB combos (AID 1671450); details: HDN33 neuroblastoma cells, stronger effect = higher value;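 note: cells exposed to compound for four days; 0% = vehicle DMSO and 100% = cell killing by high DMSO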
# [11] = growth inhibition, single agents and combos, ICB984, cell-based, cisplatin or BGB combos, synergistic combos for chromothripsis tumors (AID 1671451; call rule not given here;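 note: cells exposed for 96 hours before readout; 0% = vehicle DMSO and 100% = killing by high DMSO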); details: ICB984 medulloblastoma cells, drug combinations, stronger effect = higher value
# [12] = growth inhibition, single agents and combos, LFS_MB_1R, cell-based, cisplatin or BGB combos, synergistic combos for chromothripsis tumors (AID 1671452); details: LFS_MB_1R medulloblastoma cells, stronger effect = higher value;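 note: cells exposed for 96 hours before readout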
# [13] = growth inhibition, single agents and combos, HTB85, cell-based, BGB or cisplatin IC20 combos, synergistic combos for chromothripsis tumors (AID 1671453); details: HTB85 osteosarcoma cells, drug combinations, stronger effect = higher value;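 note: cells exposed for 96 hours before readout; 0% = vehicle DMSO and 100% = high DMSO killing control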
# [14] = growth inhibition, single agents and combos, CRL2098, cell-based, BGB or cisplatin IC20 combos, synergistic combos for chromothripsis tumors (AID 1671454); details: CRL2098 osteosarcoma cells, drug combinations, stronger effect = higher value;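 note: cells exposed for 96 h before readout; 0% = vehicle DMSO and 100% = killing by high DMSO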
# [15] = growth inhibition, single agents and combos, HD-MB03, cell-based, BGB or cisplatin IC20 combos, synergistic combos for chromothripsis tumors (AID 1671455; in the data active = inhibition above about 83%;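 note: 0% = vehicle DMSO and 100% = high DMSO as cytotoxic control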); details: HD-MB03 medulloblastoma cells, stronger effect = higher value
# [16] = growth inhibition, single agents and combos, UWB1.289, cell-based, BGB or cisplatin combos, synergistic combos for chromothripsis tumors (AID 1671456); details: UWB1.289 ovarian carcinoma cells, stronger effect = higher value;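 note: cells exposed to compound for four days; 0% = vehicle DMSO and 100% = killing by high DMSO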
# [17] = growth inhibition, single agents and combos, LFS_MB_2R, cell-based, cisplatin combos, synergistic combos for chromothripsis tumors (AID 1671457); details: LFS_MB_2R medulloblastoma cells, stronger effect = higher value;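 note: cells exposed to compound for four days before readout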
# [18] = growth inhibition, MDA-MB-436, cell-based, BGB or cisplatin combos, synergistic combos for chromothripsis tumors (AID 1671458; call rule not given here;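 note: cells exposed for 96 hours; 0% = vehicle DMSO and 100% = killing by high DMSO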); details: MDA-MB-436 breast carcinoma growth inhibition, drug combinations, stronger effect = higher value
# [19] = UWB1.289_BRCA1 ovarian cancer growth, cell-based, BGB or cisplatin combinations (AID 1671459); details: UWB1.289 BRCA1 ovarian carcinoma, drug combinations, stronger effect = higher value
# [20] = drug combination toxicity in non-malignant astrocytes – cell-based, BGB or cisplatin IC20 combos, cytotoxicity control for chromothriptic childhood tumor combination screen (AID 1671460); details: Human astrocytes, viability inhibition, drug combinations, at 0.5 µM, stronger effect = higher value;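 note: cells exposed to compounds for 96 hours before viability readout; 0% = vehicle and 100% = killing control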
# [21] = BT084 cell growth, single and combined drugs, ICGC_MB145, cisplatin and BGB IC40 combos (AID 1671461); details: BT084 medulloblastoma cells, drug combinations, stronger effect = higher value;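 note: cells exposed to drugs for 96 hours; 0% = vehicle DMSO and 100% = high DMSO full killing control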
# [22] = RCMB18 cell growth, single agent and combined, cisplatin and BGB IC40 combos (AID 1671462); details: RCMB18 medulloblastoma cells, stronger effect = higher value;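 note: cells exposed to compound for four days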
# [23] = CRL1545 cell growth, single agent and combined, cisplatin and BGB IC20 combos (AID 1671464); details: CRL1545 osteosarcoma cells, stronger effect = higher value;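 note: cells exposed to compound for 96 hours before readout; 0% = vehicle DMSO and 100% = high DMSO killing control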
# [24] = stronger effect = lower value, cell number ratio, induced over uninduced
# [25] = measured here: relative caspase fold change +Dox/-Dox
# [26] = measured here: total cells with miR-34 induction, stronger effect = lower value
# [27] = measured here: total cells without miR-34 induction
# [28] = MELAS cybrid survival, CellTiter-Glo 48 h, stronger effect = higher value
# [29] = Rieske KO mouse fibroblast survival, CellTiter-Glo 72 h
# [30] = measured here: combination with BGB IC40, at 0.05 µM
# [31] = measured here: with BGB IC20 combination, at 0.5 µM
# [32] = measured here: with cisplatin IC20 combination, at 0.5 µM
# [33] = measured here: combination with cisplatin, at 0.5 µM
# [34] = measured here: combination with cisplatin, at 5 µM
compound,measurement,setting,value
COC(=O)C1=C(C)NC(C)=C(C(=O)OCCCN2CCC(c3ccccc3)(c3ccccc3)CC2)[C@H]1c1cccc([N+](=O)[O-])c1,remaining activity,[1],116% (inactive)
same,fold change,[2]; [24],0.98 (inactive)
same,fold change,[2]; [25],1.09
same,cell count,[2]; [26],562
same,cell count,[2]; [27],574
same,fold fluorescence,[3],5.27 [at 82 µM] (inactive)
same,SSMD,[4],-1.25
same,cell count,[4],6310
same,plate-normalised HSF1 focus index,[4],0.927 (inactive)
same,z-score,[5],-0.83 (inactive)
NC(C(=O)O)c1nn[nH]n1 (centres undefined),remaining activity,[1],102% (inactive)
same,fold change,[2]; [24],1.01 (inactive)
same,fold change,[2]; [25],0.805
same,cell count,[2]; [26],9500
same,cell count,[2]; [27],9360
same,z-score,[5],-0.46 (inactive)
N=C(N)SCCc1ccc(OCc2ccc([N+](=O)[O-])cc2)cc1,remaining activity,[1],106% (inactive)
same,fold change,[2]; [24],0.959 (inactive)
same,fold change,[2]; [25],0.93
same,cell count,[2]; [26],5550
same,cell count,[2]; [27],5790
same,outcome,[6],inactive
same,z-score,[5],-0.76 (inactive)
COc1cc(NC(=O)c2ccccn2)ccc1Cl,remaining activity,[1],122% (inactive)
same,fold change,[2]; [24],1.03 (inactive) and 0.942 (inactive)
same,fold change,[2]; [25],0.59 and 1.55
same,cell count,[2]; [26],7300 and 8170
same,cell count,[2]; [27],7110 and 8670
same,z-score,[7]; [28],0.202 (inactive)
same,z-score,[7]; [29],0.293
same,z-score,[5],1.19 (inactive)
O=C(NC(NC(=S)Nc1ccc(F)c([N+](=O)[O-])c1)C(Cl)(Cl)Cl)C(c1ccccc1)c1ccccc1 (centres undefined),parasite load remaining,[8],37.9% (inactive)
same,viability,[8],150%
same,remaining activity,[1],80.1% (inactive)
same,fold change,[2]; [24],0.886 (inactive) and 0.916 (inactive)
same,fold change,[2]; [25],0.378 and 1.21
same,cell count,[2]; [26],1760 and 1260
same,cell count,[2]; [27],1990 and 1380
same,z-score,[7]; [28],-0.482 (inactive)
same,z-score,[7]; [29],-0.549
same,z-score,[5],-0.7 (inactive)
same,inhibition,"[9]; at 0.5 µM, stronger effect = higher value",-14.4% (inactive) and -15.8% (inactive)
same,inhibition,"[9]; measured here: combination with BGB IC20, at 0.005 µM",-15.1% and -22%
same,inhibition,"[9]; measured here: combination with BGB IC40, at 0.005 µM",-12.9% and -23.4%
same,inhibition,[9]; [30],-2.89% and -34.1%
same,inhibition,"[9]; measured here: combination with cisplatin, at 0.5 µM, stronger effect = higher value",-21.5% and -41.9%
same,inhibition,"[9]; measured here: combination with cisplatin, at 5 µM, stronger effect = higher value",-21.2% and -42.7%
same,inhibition,"[10]; BGB combo, at 5 µM",-9.61% and -16%
same,inhibition,[10]; at 0.5 µM,-0.93% (inactive) and -12% (inactive)
same,inhibition,"[10]; cisplatin combo, at 5 µM",-12.1% and -4.83%
same,inhibition,[10]; [31],-8.76% and -21.5%
same,inhibition,[10]; [32],2.56% and -5.96%
same,inhibition,"[10]; single agent, at 5 µM",4.16% and -9.08%
same,inhibition,"[11]; BGB IC20 combo, at 0.005 µM",7.62% and 15.2%
same,inhibition,"[11]; BGB IC40 combo, at 0.005 µM",-20.7% and 11.9%
same,inhibition,"[11]; BGB IC40 combo, at 0.05 µM",35.5% and -11.2%
same,inhibition,[11]; at 0.5 µM,-22.3% (inactive) and -17.8% (inactive)
same,inhibition,"[11]; cisplatin combo, at 0.05 µM",33.7% and -15.2%
same,inhibition,"[11]; cisplatin combo, at 0.5 µM",-13.4% and -3.51%
same,inhibition,"[11]; cisplatin combo, at 5 µM",-12.5% and -33.8%
same,inhibition,"[11]; measured here: 5 uM single agent, at 5 µM",-8.95% and -2.73%
same,inhibition,[12]; at 0.5 µM,4.09% (inactive) and -12.4% (inactive)
same,inhibition,[12]; [30],-23.4% and -14.6%
same,inhibition,[12]; [33],-13.7% and -10.4%
same,inhibition,[12]; [34],30.6% and -30.6%
same,inhibition,[13]; at 0.5 µM,8.95% (inactive) and 0.41% (inactive)
same,inhibition,"[13]; measured here: with BGB IC20, at 0.5 µM",16.1% and 0.127%
same,inhibition,"[13]; measured here: with BGB IC20, at 5 µM",2.8% and -10.9%
same,inhibition,"[13]; measured here: with cisplatin IC20, at 0.5 µM",1.41% and -9.26%
same,inhibition,"[13]; measured here: with cisplatin IC20, at 5 µM",2.01% and -34.1%
same,inhibition,"[13]; single agent, at 5 µM",-3.27% and 7.66%
same,inhibition,[14]; at 0.5 µM,-40.5% (inactive) and -32.4% (inactive)
same,inhibition,"[14]; measured here: combination with BGB at IC20, at 0.5 µM",-40.4% and -25.9%
same,inhibition,"[14]; measured here: combination with cisplatin at IC20, at 0.5 µM",-32.4% and -44.5%
same,inhibition,[15]; at 0.5 µM,-6.28% (inactive) and -0.79% (inactive)
same,inhibition,"[15]; measured here: combo with BGB at IC20, at 0.5 µM",-4.65% and -5.29%
same,inhibition,"[15]; measured here: combo with cisplatin at IC20, at 0.5 µM",-1.73% and -0.093%
same,inhibition,[16]; at 0.5 µM,1.14% (inactive) and 7.56% (inactive)
same,inhibition,"[16]; measured here: inhibition with BGB combination, at 0.05 µM",-13.3% and -2.68%
same,inhibition,"[16]; measured here: inhibition with cisplatin combination, at 0.05 µM",-5.95% and 6.61%
same,inhibition,[17]; at 0.5 µM,-3.23% (inactive) and -7.87% (inactive)
same,inhibition,[17]; [33],-13.3% and -8.76%
same,inhibition,[17]; [34],-66.9% and -2.51%
same,inhibition,[18]; at 0.5 µM,-16.1% (inactive) and -3% (inactive)
same,inhibition,"[18]; measured here: BGB combination, at 0.5 µM",-8.94% and -6.88%
same,inhibition,"[18]; measured here: BGB combination, at 5 µM",-14.6% and -14.8%
same,inhibition,"[18]; measured here: cisplatin combination, at 0.5 µM",-23.9% and -0.178%
same,inhibition,"[18]; measured here: cisplatin combination, at 5 µM",-32.1% and -10.9%
same,inhibition,"[19]; BGB combination, concentration series, at 5 µM",0.384% and 38.2%
same,inhibition,[19]; at 0.5 µM,2.79% (inactive) and 5.22% (inactive)
same,inhibition,"[19]; cisplatin combination, concentration series, at 5 µM",64.5% and 45%
same,inhibition,[20],6.11% (inactive) and 4.43% (inactive)
same,inhibition,[20]; measured here: combo with BGB IC20,7.77% and 5.34%
same,inhibition,[20]; measured here: combo with cisplatin IC20,14.5% and -0.76%
same,inhibition,[21]; at 0.5 µM,-8.03% (inactive) and 6.1% (inactive)
same,inhibition,"[21]; cisplatin combination, at 0.5 µM",5.04% and -12.2%
same,inhibition,"[21]; cisplatin combination, at 5 µM",12.2% and 15.1%
same,inhibition,"[21]; measured here: BGB IC40 combination 0.05 uM, at 0.05 µM",8.16% and -30.4%
same,inhibition,"[21]; single agent, at 5 µM",13.4% and 28.8%
same,inhibition,[22]; at 0.5 µM,-8.16% (inactive) and -14.2% (inactive)
same,inhibition,"[22]; cisplatin combo, at 5 µM",-16.1% and 2.1%
same,inhibition,"[22]; measured here: BGB IC40 combination, at 0.05 µM",-2.84% and -11.5%
same,inhibition,[22]; [33],8.34% and 10.3%
same,inhibition,"[22]; single agent, at 5 µM",-30.9% and -16.7%
same,inhibition,[23]; at 0.5 µM,6.4% (inactive) and -19.7% (inactive)
same,inhibition,[23]; [31],25.3% and -10.2%
same,inhibition,[23]; [32],-5.35% and -26.5%
same,inhibition,"[23]; single agent, at 0.05 µM",5.52% and 12.5%
same,inhibition,"[23]; single agent, at 5 µM",4.21% and -26.5%
